Measured values as given in PubChem BioAssay (NCATS).
Results filed as inconclusive are left out. A call without a number means that no potency is given here. Active and inactive are the calls of the source. Unless noted, the call rests on the fitted dose curve; in most records, active means well fitted curve in the direction sought with a large enough effect; inconclusive means small, poorly fitted or top-dose-only effect, or another doubt; inactive means no such curve, though single readings can be large; an effect the other way counts as inactive or inconclusive.

Key:
[1] = P-glycoprotein substrates identified in KB-8-5-11 adenocarcinoma cell line, qHTS therapeutic library screen (AID 1346987); further: nearly all actives have a fitted effect of over 65% in size; further: potency means the concentration at half of the fitted maximal effect
Method in brief: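 KB-8-5-11: colchicine-selected sub-line of KB-3-1 over-expressing P-gp; assay medium lacked colchicine. 72 h drug exposure at 37 degree C, CellTiter-Glo.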

[2] = molecular target: Calcium and integrin-binding protein 1 (Homo sapiens) (UniProt Q99828); assay: Primary qHTS for Identification of Calcium Integrin Binding Protein 1 (CIB1) Competitor (AID 1508620);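 further: GST tagged CIB1 binding a fluorescein labelled alphaIIb integrin peptide tracer; top concentration of the series differs between compounds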
Method in brief: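 Fluorescence polarization competition: CIB1-GST (1 uM final) preincubated with compound 15 min at room temperature, then FITC-labeled alphaIIb peptide (100 nM final) added for another 15 min. Polarization read at Ex 480/Em 540.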

[3] = Primary qHTS for inhibitors of nuclear receptor binding SET domain protein 2 (NSD2) in an isogenic RCH-ACV NSD2 p.E1099K mutant (9B) (AID 1645876); further: nearly all actives have a fitted effect of over 70% in size; further: potency means the concentration at half of the fitted maximal effect
[4] = Primary qHTS for inhibitors of nuclear receptor binding SET domain protein 2 (NSD2) in an RCH-ACV wild type WT cells (2C) (AID 1645877); further: nearly all actives have a fitted effect of over 70% in size; further: potency means the concentration at half of the fitted maximal effect
[5] = molecular target: Glutathione peroxidase 1 (Homo sapiens) (UniProt P07203); assay: Primary qHTS Assay for Inhibitors of Recombinant Selenoprotein Glutathione Peroxidase 1 (GPX1) (AID 1845191); further: nearly all actives have a fitted effect of over 65% in size
Method in brief: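 Recombinant GPX1 (10 nM final) was preincubated with compound for 30 min at room temperature, then reacted with 1 mM GSH, 0.5 mM CHP, 0.5 mM NADPH and 100 nM glutathione reductase; NADPH fluorescence (340/450 nm) was read at 0 and 15 min.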

[6] = qHTS to identify inhibitors of the type 1 interferon - major histocompatibility complex class I in skeletal muscle: primary screen against the NCATS Mechanism Interrogation Plate v5.0 (MIPE) Libary (AID 1347411); further: nearly all actives have a fitted effect of over 65% in size
Method in brief: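 Immortalized human C25cl48 myoblasts with HiBit knocked into endogenous HLA-B*08:01 were stimulated with 4.0 ng/ml IFN-beta and exposed to compounds (11-point 1:3 titration, top 46 uM final) for 24 hrs at 37 C; HiBiT lytic luminescence measured.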

[7] = molecular target: Phospholipid hydroperoxide glutathione peroxidase GPX4 (Homo sapiens) (UniProt P36969); assay: Primary qHTS Assay for Inhibitors of Recombinant Selenoprotein Glutathione Peroxidase 4 (GPX4) (AID 1845192); details: outcome: dose series up to 50 µM unless noted; further: series mostly up to about 50 µM; nearly all actives have a fitted effect of over 65% in size
Method in brief: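 GR-coupled readout: 100 nM GR, 1 mM GSH, 0.5 mM NADPH; NADPH fluorescence (ex 340/em 450 nm) read at t=0 and after 15 min RT. GPX4 200 nM, preincubated 30 min with compound; substrate 0.5 mM CHP.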

[8] = qHTS drug screen for cell cycle checkpoint inhibitors in PARPi-resistant BRCA-mutant ovarian cancer cell lines. (AID 1963452; calls by dose curve); details: PEO1/OlaR viability, CellTiter-Glo luminescence, 96 h, stronger effect = lower value
Method in brief: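 PEO1, PEO4 and PEO1/OlaR ovarian cancer cells, 600 per well, exposed 96 h at 37C to a dilution series. Viability read by CellTiter-Glo luminescence, normalized to DMSO and empty wells; activity summarized as Z-AUC.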

[9] = molecular target: Tyrosine-protein kinase Yes (Homo sapiens) (UniProt P07947); assay: qHTS for small molecule inhibitors of Yes1 kinase: Primary Screen (AID 686947); further: potency means the concentration at half of the fitted maximal effect; nearly all actives have a fitted effect of over 60% in size
Method in brief: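 ADP-Glo luminescence readout; final 4 nM Yes1, 0.1 mM ATP, 0.3 mg/mL poly(E4Y), Tris pH 7.5, MgCl2, DTT, Brij-35. 20 min compound preincubation, 60 min reaction at RT. Normalized to DMSO wells with and without enzyme.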

[10] = qHTS for small molecule inhibitors of Yes1 kinase: Counter Assay (AID 686950);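 further: no kinase present so only ADP-Glo detection of a fixed ADP amount is tested; luminescence from ADP-Glo reporting ADP in a fixed ATP and ADP mixture; series mostly up to about 77 µM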
Method in brief: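 Enzyme-free ADP-Glo interference check: compounds were preincubated 20 min in buffer, then an ATP/ADP mix (0.08 mM ATP, 0.02 mM ADP final) was added for 60 min at room temperature before two-step ADP-Glo luminescence detection.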

[11] = molecular target: Atrial natriuretic peptide receptor 1 (Homo sapiens) (UniProt P16066); assay: Natriuretic polypeptide receptor (hNpr1) antagonism - Pilot CMLD screen (AID 1347052; calls by dose curve;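 further: HEK293 cells with hNpr1 stimulated by hNppA peptide at 0.1 nM; cGMP level read as GloSensor luciferase luminescence after agonist stimulation; series mostly up to about 9.2 µM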)
Chain of Atrial natriuretic peptide receptor 1 (Homo sapiens) (P16066 whole entry, looked up): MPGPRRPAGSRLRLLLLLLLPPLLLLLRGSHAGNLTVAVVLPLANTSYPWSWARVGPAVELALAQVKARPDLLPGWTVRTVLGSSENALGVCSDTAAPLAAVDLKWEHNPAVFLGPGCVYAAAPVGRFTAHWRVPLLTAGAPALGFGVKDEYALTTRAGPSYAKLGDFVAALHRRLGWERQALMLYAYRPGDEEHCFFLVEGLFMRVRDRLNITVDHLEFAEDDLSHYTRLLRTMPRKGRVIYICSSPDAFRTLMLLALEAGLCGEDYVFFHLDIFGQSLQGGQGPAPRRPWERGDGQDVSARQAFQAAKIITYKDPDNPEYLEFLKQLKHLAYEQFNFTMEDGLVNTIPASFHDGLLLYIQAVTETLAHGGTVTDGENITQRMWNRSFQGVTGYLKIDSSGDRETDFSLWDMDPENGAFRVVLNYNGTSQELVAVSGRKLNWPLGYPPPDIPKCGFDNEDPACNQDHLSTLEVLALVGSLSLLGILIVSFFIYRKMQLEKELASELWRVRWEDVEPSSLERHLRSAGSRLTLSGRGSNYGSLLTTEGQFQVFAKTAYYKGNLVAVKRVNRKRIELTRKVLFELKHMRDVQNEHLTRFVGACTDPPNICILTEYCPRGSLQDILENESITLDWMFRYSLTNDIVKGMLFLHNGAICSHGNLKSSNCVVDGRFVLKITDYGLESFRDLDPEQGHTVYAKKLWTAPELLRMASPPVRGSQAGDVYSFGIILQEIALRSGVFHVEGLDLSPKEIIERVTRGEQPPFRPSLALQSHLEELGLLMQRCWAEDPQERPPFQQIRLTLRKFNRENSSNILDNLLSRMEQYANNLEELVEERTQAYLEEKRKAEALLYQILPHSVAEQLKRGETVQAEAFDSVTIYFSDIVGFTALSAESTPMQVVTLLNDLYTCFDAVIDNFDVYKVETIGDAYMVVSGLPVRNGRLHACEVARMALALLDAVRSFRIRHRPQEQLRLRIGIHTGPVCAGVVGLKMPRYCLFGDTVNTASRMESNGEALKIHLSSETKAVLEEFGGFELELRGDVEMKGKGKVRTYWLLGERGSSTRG

Chain of Glutathione peroxidase 1 (Homo sapiens) (P07203 whole entry, looked up): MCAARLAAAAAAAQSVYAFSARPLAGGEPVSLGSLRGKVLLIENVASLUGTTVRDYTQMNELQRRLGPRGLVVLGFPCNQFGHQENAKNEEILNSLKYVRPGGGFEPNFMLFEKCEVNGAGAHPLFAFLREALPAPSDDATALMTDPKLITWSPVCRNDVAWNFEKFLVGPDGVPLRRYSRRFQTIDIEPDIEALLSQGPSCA
Chain of Calcium and integrin-binding protein 1 (Homo sapiens) (Q99828 whole entry, looked up): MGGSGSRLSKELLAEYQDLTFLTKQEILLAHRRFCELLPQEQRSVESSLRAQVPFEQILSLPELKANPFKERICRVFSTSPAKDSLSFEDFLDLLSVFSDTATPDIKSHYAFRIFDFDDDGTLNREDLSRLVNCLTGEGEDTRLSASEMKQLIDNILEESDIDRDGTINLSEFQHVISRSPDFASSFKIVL
Chain of Phospholipid hydroperoxide glutathione peroxidase GPX4 (Homo sapiens) (P36969 whole entry, looked up): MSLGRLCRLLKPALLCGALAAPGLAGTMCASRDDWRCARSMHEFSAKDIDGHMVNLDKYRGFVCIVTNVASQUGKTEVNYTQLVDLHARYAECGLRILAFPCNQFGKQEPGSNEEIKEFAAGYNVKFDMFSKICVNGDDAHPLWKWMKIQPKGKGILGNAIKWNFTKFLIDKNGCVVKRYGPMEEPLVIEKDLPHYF
Chain of Tyrosine-protein kinase Yes (Homo sapiens) (P07947 whole entry, looked up): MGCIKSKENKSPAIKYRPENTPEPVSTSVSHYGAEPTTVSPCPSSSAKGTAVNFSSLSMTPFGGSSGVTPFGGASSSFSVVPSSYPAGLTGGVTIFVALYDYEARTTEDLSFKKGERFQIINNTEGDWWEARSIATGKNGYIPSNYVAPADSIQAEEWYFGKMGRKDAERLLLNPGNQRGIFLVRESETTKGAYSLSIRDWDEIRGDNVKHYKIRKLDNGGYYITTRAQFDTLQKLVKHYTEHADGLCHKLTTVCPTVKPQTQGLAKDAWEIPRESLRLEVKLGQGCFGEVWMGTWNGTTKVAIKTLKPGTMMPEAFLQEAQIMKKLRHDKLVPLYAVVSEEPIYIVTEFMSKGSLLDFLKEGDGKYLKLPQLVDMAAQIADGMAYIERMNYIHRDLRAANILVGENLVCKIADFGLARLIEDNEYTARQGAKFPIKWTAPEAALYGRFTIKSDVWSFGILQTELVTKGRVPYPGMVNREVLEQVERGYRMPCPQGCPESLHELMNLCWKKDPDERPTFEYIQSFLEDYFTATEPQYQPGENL

SMILES: O=C1CCCC2=C1C1(CCSCC1)N=C(Nc1nc3ccccc3o1)N2
- Potency [1]: inactive
- outcome [2]: inactive
- Potency [3]: inactive
- Potency [4]: inactive
- Potency [5]: inactive

SMILES: CC(C)(C)n1nc(-c2cccc3ccccc23)c2c(N)ncnc21
- Potency [1]: inactive
- Potency [5]: inactive

SMILES: Cc1ccc(NS(=O)(=O)c2cc3c(cc2N[C@@H](C)CO)NC(=O)CC3)cc1Cl
- Potency [1]: inactive
- outcome [2]: inactive
- Potency [5]: inactive

SMILES: Cn1c(CNc2cccc(C(=O)NCc3ccccc3C(F)(F)F)c2)nnc1-c1ccncc1
- Potency [1]: inactive
- Potency [4]: 10.3 µM (active)
- Potency [5]: inactive

SMILES: CN(CCO)C1CCN(c2ccc(Nc3ncc4c5ccnc(F)c5n(C5CCCC5)c4n3)nc2)CC1
- Potency [1]: 11.2 µM (active)
- Potency [6]: inactive
- Potency [3]: 0.574 µM (active)
- Potency [4]: 0.512 µM (active)
- Potency [5]: inactive
- Potency [7]: inactive
- Z-AUC [8]: -1.43 (inactive)
- Z-AUC ([8]; measured here: PEO1 parental Z-AUC): -0.563
- Z-AUC ([8]; measured here: PEO4 Z-AUC): -1

SMILES: NS(=O)(=O)c1cccc(N=Cc2c(O)[nH]c3ccccc23)c1
- Potency [9]: 10.4 µM (active)
- outcome [10]: inactive
- Potency [1]: inactive
- Potency [5]: inactive

SMILES: COC(=O)C1=C(C)N(Cc2ccccc2)C(=NCc2ccc3c(c2)OCO3)NC1CCc1ccccc1 (centres undefined)
- Potency [11]: inactive

SMILES: COC(=O)c1ccc(CN2C(=O)[C@@]3(CC(C)=CC[C@@H](COc4ccccc4)O3)c3ccccc32)cc1
- Potency [11]: inactive

SMILES: CCOC(=O)CN1C(=O)[C@@]2(CC(C)=CC[C@@H](COc3ccccc3)O2)c2c(Br)cccc21
- Potency [11]: inactive

SMILES: CCCCn1c(C)cc2c(c1=O)[C@H]1O[C@](CCCCN3C(=O)c4ccccc4C3=O)(Cc3ccccc31)O2
- Potency [11]: inactive

SMILES: COc1ccc(-c2nc(-c3ccccc3)c(NCc3ccccc3)o2)cc1
- Potency [11]: inactive

SMILES: COc1cccc([C@H]2Oc3ccc(OC)cc3C(=NO[C@@H](C)CN3CCCCc4nc(C)c(C)cc43)[C@H]2O)c1
- Potency [11]: inactive

SMILES: Cc1ccccc1Nc1oc(-c2ccccc2)nc1-c1cccs1
- Potency [11]: inactive

SMILES: FC(F)(F)c1cc(NC(=S)Nc2ccc3cc4ccccc4cc3c2)cc(C(F)(F)F)c1
- Potency [11]: inactive

SMILES: C[C@@H]1[C@H](c2ccccc2)c2cc3ccccc3nc2C(=O)C[C@@H]1C(=O)N1CCCC1
- Potency [11]: inactive

SMILES: COc1cc2c(c(OC)c1OC)[C@@]1(c3ccccc3)CCCCC[C@H]1[C@@H]2NC(=O)C(F)(F)F
- Potency [11]: inactive

SMILES: CN1c2ccccc2[C@@]2(O)C(=O)[C@@]1(C)[C@H]1Cc3ccccc3[C@H]12
- Potency [11]: inactive

SMILES: CC=C(C)[C@H](O)C[Si](C)(C)c1ccccc1
- Potency [11]: inactive

SMILES: CC[C@@]12C=C(C=Cc3ccccc3)[C@](CC)(C1)[C@H](c1ccccc1)CC2=O
- Potency [11]: inactive

SMILES: COC(=O)C1=C(C)N(Cc2ccccc2)C(=NCCc2cccs2)NC1c1cccc(C(F)(F)F)c1 (centres undefined)
- Potency [11]: inactive

SMILES: C[C@@H]1C[C@H]2[C@@H](Cc3ccccc3)C(=O)N3[C@@H](C[C@@H](C)[C@@H]3c3ccccc3)[C@@H](Cc3ccccc3)C(=O)N2[C@H]1c1ccccc1
- Potency [11]: inactive

SMILES: CC(C)(C)Nc1oc(-c2ccccc2)nc1-c1cccc2ccccc12
- Potency [11]: inactive

SMILES: CC(CCN1CCCc2nc(C)c(C)cc21)=NO[C@H](C)CN1CCCc2nc(C)c(C)cc21
- Potency [11]: inactive

SMILES: COC(=O)CC=C1c2ccccc2[C@@H](O)[C@@H]1C
- Potency [11]: inactive
